Drawing on PubChem BioAssay AID435019 (Southern Research Specialized Biocontainment Screening …, 2010), this text covers outcome for 111 compounds.

Structures are written as SMILES. Out of some 2,300 compounds screened, about 1,200 (52%) were called active. The rule behind the calls is not given here. So high a share suggests a set chosen from earlier hits. Some of the results follow. Where a call stands in place of a potency, no number is given. Potency and affinity values are given separately.

This assay is described as follows: mammalian cell cytotoxicity, dose response, cytotoxicity control for M. tuberculosis inhibitor project (AID 435019).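 Note: lower values mean fewer viable cells so more cytotoxicity.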 Particulars: cytotoxicity counter-screen; series mostly up to 40 µM.
Take `CC1(C)OC(=O)C(=Cc2ccc[nH]2)C(=O)O1`: the call was inactive. As for `Cc1ccccc1Cn1cc(NC(=O)c2noc(C(C)C)c2[N+](=O)[O-])cn1`, the outcome was inactive. Take `Cc1ccc(C2=NCCn3c2c2ccccc2[n+]3[O-])cc1`: the call was inactive. To `O=S(=O)(c1ccc(Oc2ccc3oc4ccccc4c3c2)nc1)N1CCCC1` belongs “inactive”; to `O=c1[nH][nH]c(-c2ccccc2O)c1C(C[N+](=O)[O-])c1cccc(Cl)c1` (stereo unspecified), “inactive”. As to `Cc1ccc(C(=O)n2c(N)nc3ccccc32)cc1`, the result was inactive. As for `Cc1ccc(NCCC(=O)c2ccc(Br)cc2)cc1`, the compound was called inactive. For `COc1ccc(N/C=C/c2nc(SC)nnc2C)cc1`, the call was inactive. For the compound `O=C(c1cc([N+](=O)[O-])ccc1N1CCOCC1)N1CCN(S(=O)(=O)c2cc(Cl)ccc2Cl)CC1`, the compound was called inactive. On to `COc1ccc(N2CCN(C(=O)c3cc4c(C)nc5ccccc5c4o3)CC2)cc1`, for which the compound was classed as inactive. In the case of `CC(=O)c1ccc(NC(=O)c2cc(CC(C)C)on2)cc1`, the compound was called inactive. `CN(CC(=O)Nc1ccc(OC(F)(F)F)cc1)C(=O)/C=C/c1cc2c(cc1[N+](=O)[O-])OCO2`: the compound was called inactive.

Consider `CCOC(=O)CSc1nc(N)c(C(=O)Nc2ccc(N(C)C)cc2)s1`, for which the call was inactive. As for `CCOc1ccc(NC(=O)N(C2CCCCC2)C(C)c2ccncc2)cc1` (stereo unspecified), the outcome was inactive.

For the compound `CCCc1ccc(OCc2ccccc2)c2c(=O)cc(C(=O)OCC)oc12`, the compound was classed as inactive.

Regarding `O=C(Nc1cccnc1Cl)c1cc(-c2ccco2)on1`, the call was inactive. Regarding `Cc1cc(C)n(-c2ccc(C(=O)Oc3ccc4c(c3)OCO4)cc2)n1`, the call was inactive. As for `COc1ccc(-c2nsc3c(N4CCCCC4C)ncnc23)cc1` (stereo unspecified), the entry is “inactive”. Regarding `Cc1ccc(N/C=C2\C(=O)C3(C)CCC2C3(C)C)cc1C` (stereo unspecified), the result was inactive. Take `O=C(CCC(=O)OCc1ccc(C(=O)Oc2ccc(Cl)cc2)cc1)Nc1ccccc1`: the compound was called inactive. For `COc1ccccc1OC(=O)c1ccc(S(=O)(=O)N(C)C)cc1`, the compound was called inactive. Regarding `CSc1ccc(CNC(=O)c2ccc(NC(=O)C3=CSCCO3)cc2)cc1`, the result was inactive. As for `CCC1(c2ccccc2)NC(=O)N(CC(=O)Nc2ccc(S(=O)(=O)NC3=NCCCCC3)cc2)C1=O` (stereo unspecified), the result was inactive. Consider `CC(=O)/C(=N\Nc1ccc(C)cc1)N1CCOCC1`, for which the call was inactive. In the case of `O=[N+]([O-])c1ccc(CN2CCN(c3ccc(Cl)cc3)CC2)o1`, the call was inactive. Take `CCOC(=O)C1CCN(CC(O)COc2ccc(C(C)(C)CC)cc2)CC1` (stereo unspecified): the call was inactive. `C[N+](C)(CCCCCC[N+](C)(C)CCCN1C(=O)c2cccc3cccc(c23)C1=O)CCCN1C(=O)c2cccc3cccc(c23)C1=O`: the result was inactive. `O=C(c1ccccc1)c1nn(-c2ccc(Cl)cc2)cc1C(=O)c1cc2ccccc2oc1=O`: the compound was classed as inactive. As to `COc1c[nH]n(C2CCCCC2)c(=O)c1=O`, the outcome was inactive. As to `CCOc1ncccc1C(=O)OCC(=O)N1CCc2ccccc21`, the call was inactive. With `CS(=O)(=O)c1ccc([C@@H](O)[C@@H](CF)NC(=O)C(Cl)Cl)cc1`, the outcome was inactive. For the compound `O=C(O)Cc1c[nH]c2ccc(O)cc12`, the call was inactive.

Take `Cc1ccc(-c2cn3cccnc3n2)cc1NC(=O)c1ccc(Br)o1`: the call was inactive. With `O=C(CSC1=NC(=O)C(c2ccccc2)C(=O)N1)Nc1ccccc1Cl` (stereo unspecified), the result was inactive. As to `CCOC(=O)CSc1ccc(C(=O)Nc2ccc(OC)cc2)cn1`, the result was inactive.

Turning to `O=C(Nc1nc2nc(-c3ccccc3)cc(=O)n2[nH]1)c1ccccc1`, the outcome was inactive. With `O=C1N=C(N2CCC(Cc3ccccc3)CC2)S/C1=C/c1cn[nH]c1-c1ccccc1`, the outcome was inactive.

On to `C=CCSc1n[nH]c(-c2ccc(OCCCC)cc2)n1`, for which the outcome was inactive. As for `CCOC(=O)c1c(C)[nH]c(N=Nc2ccc(OC)cc2)c1C`, the call was inactive.

With `Cc1ccc2nc(SCC(=O)Nc3ccc4c(c3)CCC4)[nH]c2c1`, the compound was called inactive.

On to `O=C(CSCc1ccc([N+](=O)[O-])cc1)N/N=C/c1ccncc1`, for which the outcome was inactive. Take `CCOC(=O)COc1ccc(S(=O)(=O)NCCC2=CCCCC2)cc1`: the result was inactive. With `O=c1oc2ccccc2c2c1nc(C(F)(F)F)n2-c1ccccc1`, the compound was classed as inactive. Take `CCOC(=O)c1cn[nH]c1N`: the outcome was inactive. On to `CCCCc1ccc(NC(=S)N2CCN(c3ncccn3)CC2)cc1`, for which the compound was called inactive. With `CC(C)OC(=O)c1ccc(COC(=O)c2cnccn2)cc1`, the call was inactive. With `CC(=O)/C(=C\Nc1ccc(OCc2ccccc2)cc1)c1ccccc1`, the result was inactive. Regarding `C/C(=N/NC(=O)c1ccccn1)c1c[nH]c2ccccc12`, the compound was called inactive.

As for `CC/C(C)=N/NC(=S)NCc1ccco1`, the compound was called inactive. For `CCCCCCC(=O)N/N=C/c1ccc(Br)cc1`, the compound was classed as inactive. For `O=C(OCC(=O)N1CCC(c2ccccc2)=N1)c1ccc(Cl)s1`, the compound was called inactive. As to `Cc1ccc(C(=O)O/N=C(\N)c2ccc(Br)cc2)cc1C`, the compound was classed as inactive. To `COC(=O)c1ccc(COC(=O)CCc2nc(-c3ccccc3)c(-c3ccccc3)o2)cc1` belongs “inactive”. Turning to `Cc1cc(=O)oc2cc(OC(=O)C3CCN(C(=O)c4ccc(F)cc4)CC3)ccc12`, the call was inactive.

For `Cc1ccc(C(=O)N2N=C(CC(C)C)CC2(O)C(F)(F)F)o1` (stereo unspecified), the result was inactive.

Consider `Nc1ccc2c(c1)Cc1ccccc1-2`, for which the compound was called inactive. Regarding `CCCC(=O)Nc1sc2c(c1C#N)CCCCC2`, the compound was called inactive. Regarding `CCOC(=O)CSc1nnc(-c2c[nH]c3ccccc23)o1`, the compound was classed as inactive. On to `CCOC(=O)Cn1c(C)c(Br)c(=O)c2cccc(C)c21`, for which the compound was called inactive. As for `Cc1ccc(/C=C2\SC(N3CCCC3)=NC2=O)cc1`, the compound was classed as inactive. `CN(C)C/C=C/C(=O)Nc1cccc(-c2c[nH]c3ncnc(Oc4ccc(NC(=O)CC(=O)Nc5ccc(F)cc5)cc4F)c23)c1`: the compound was called inactive.

Take `CSc1nsc(SCC(=O)N2CCCCC2)n1`: the compound was classed as inactive. In the case of `NNC(=S)NCc1ccc2c(c1)OCO2`, the outcome was inactive. As for `CCOc1ccc(/C=N/OCC(=O)Nc2cc(C)on2)cc1`, the entry is “inactive”. For `Cc1cc(NC(=O)c2noc3c2CCCC3)nn1Cc1ccc(Cl)cc1`, the compound was called inactive. As to `COCCCN=C1NN=C(c2cc(C)n(Cc3ccco3)c2C)CS1`, the outcome was inactive. Turning to `Cc1ccc(C2=NN(C)c3nc4ccccc4n3C2)cc1`, the compound was called inactive.

For the compound `COc1ccc(OC)c(CN2CCN(C(=O)CNC(=O)c3ccc(C(C)(C)C)cc3)CC2)c1`, the compound was called inactive. As for `Cc1cc(NC(=O)CCN2C(=O)C3C4C=CC(C4)C3C2=O)ccc1Br` (stereo unspecified), the compound was called inactive. As for `COc1ccc(-c2c(C#Cc3ccsc3)c3ccccc3n2C)cc1`, the entry is “inactive”. As to `CCOC(=O)c1ccc(NC(=O)C(C)Sc2nc(O)c(-c3ccccc3)c(=O)[nH]2)cc1` (stereo unspecified), the call was inactive. As for `O=C(Nc1ccc(C2=NCCN2)cc1)c1ccc(Cl)c(C(=O)Nc2ccc(C3=NCCN3)cc2)c1`, the entry is “inactive”. `CC(=O)c1sc(NC(=O)c2cc(=O)c3ccccc3o2)nc1C`: the result was inactive. Regarding `C=CCc1cccc(CNc2cnc3ccccc3c2)c1O`, the outcome was inactive.

With `Cc1cc(-c2cc(-c3ccccc3)on2)nc(NC2CCCC2)n1`, the outcome was inactive. Turning to `Cc1ccsc1/C=N/Nc1ccc(F)cc1F`, the outcome was inactive. For the compound `CC(C)(C)c1nc2sc3c(c2c(=O)o1)CCCC3`, the compound was classed as inactive. With `Cc1ccc(CNC(=O)c2sc3nc4c(c(C(F)(F)F)c3c2N)CCC4)cc1`, the result was inactive. As for `COc1ccc(C(=O)C2CCCN(C3CSCCSC3)C2)c(C)c1` (stereo unspecified), the entry is “inactive”; as for `CN1C(=O)c2cccc3c(Br)ccc(c23)C1=O`, “inactive”. On to `CN(Cc1ccc(Br)cc1)C(=O)CCN1C(=O)c2cccc([N+](=O)[O-])c2C1=O`, for which the call was inactive.

Consider `O=C(Nc1ccc(Cl)cc1)N(C1=NCCC1)c1ccc(OC(F)F)cc1`, for which the result was inactive. `O=C(c1ccco1)N1CCN(C(=O)C2CC(c3ccc(Cl)c(Cl)c3)=NO2)CC1` (stereo unspecified): the outcome was inactive. For `O=c1cc2[nH]c3ccccc3c(=O)n2nc1-c1ccccc1`, the compound was called inactive. Take `c1ccc(-c2nc(N3CCCC3)nc3ccccc23)cc1`: the result was inactive. With `CN1/C(=C\C(=O)COC(=O)c2ccc([N+](=O)[O-])o2)C(C)(C)c2ccccc21`, the compound was called inactive. Consider `CCOC(=O)N/N=C(/C)c1ccc([N+](=O)[O-])o1`, for which the compound was classed as inactive.

Take `CCOc1cc(C2NN=C(c3ccc(C)cc3)S2)ccc1O` (stereo unspecified): the compound was classed as inactive.

As to `N#C/C(=C1\CCCN1)c1nc(-c2ccccc2)cs1`, the call was inactive.

Consider `O=C(Nc1ccc(-n2cccc2)cc1)C1CC1`, for which the call was inactive. With `Cc1ccc(NC(=O)C2C3/C=C\CCCCC32)cc1C` (stereo unspecified), the call was inactive. `Cc1ccc(S(=O)(=O)NCc2ccc(C(=O)NCCCN3CCC(Cc4ccccc4)CC3)cc2)cc1`: the outcome was inactive. To `COc1cccc(-n2nnc3c(=O)n(CC(=O)N4CCC(Cc5ccccc5)CC4)cnc32)c1` belongs “inactive”. With `CCCCCCSc1nsc(NC(=O)CC(C)C)n1`, the outcome was inactive. Regarding `Cc1c(OCc2ccccc2)c(=O)ccn1Cc1ccc(Cl)cc1`, the outcome was inactive. `CC(=O)N1C(Nc2ccc(Cl)cc2)CCN1c1ccccc1` (stereo unspecified): the compound was classed as inactive. Regarding `Nc1ccc2c(c1)oc1ccccc12`, the result was inactive. On to `Cc1ccc(-n2[nH]c(C)c(C=Nc3ccc(S(=O)(=O)Nc4nccs4)cc3)c2=O)c(C)c1`, for which the compound was called inactive.

For `Cc1ccccc1C(=O)Nc1ccc(N(C)C)c2ccccc12`, the compound was called inactive. To `N/C(=N\OC(=O)Nc1ccc(Cl)c(Cl)c1)c1ncc(C(F)(F)F)cc1Cl` belongs “inactive”. `CC(C)C(=O)N1CCC2(CC1)Oc1ccc(Cl)cc1C(=O)C21CC(c2ccccc2)=NO1` (stereo unspecified): the compound was classed as inactive. Consider `COc1ccc(C(=O)OCC(=O)c2ccc(Br)s2)c(OC)c1`, for which the outcome was inactive. Consider `CCOC(=O)C1CCCc2c1[nH]c1c(C(N)=O)cccc21` (stereo unspecified), for which the outcome was inactive. Regarding `O=C(OCc1ccccc1F)c1cnc(Cl)c(Cl)c1`, the compound was classed as inactive. As to `O=C(OCc1ccc([N+](=O)[O-])cc1)c1cc2ccccc2oc1=O`, the compound was classed as inactive. Take `COc1ccccc1C1=NOC(COC(=O)c2ccc([N+](=O)[O-])cc2)C1` (stereo unspecified): the result was inactive. Regarding `CCCCS/C(N)=N/N=C/c1cc(C)ccc1O`, the result was inactive. Consider `Nc1ccc(Oc2ccc(F)cc2)nc1`, for which the result was inactive. As to `CCOC(=O)c1cc(-c2cccc([N+](=O)[O-])c2)on1`, the compound was classed as inactive. For `CNC(=S)Nc1ccc(N2CCN(c3ccc(C(F)(F)F)cn3)CC2)nc1`, the result was inactive.

In the case of `CCCCCCC#Cc1ccc2c(c1)COc1c3ccccc3nn1-2`, the result was inactive.
